For 9 compounds, growth inhibition results are on record in PubChem BioAssay (NCI).

Compounds without any hit were thinned out: in the full panel of roughly 79,000, 15% have a hit. Values without a mark were called inactive. Activity calls are given as the source filed them. Cut-off read from the data, not from the text of the source: active = growth inhibition above about 70%; inactive = the rest.

Assay [1] is described as follows: NCI Yeast Anticancer Drug Screen. Data for the rad50 strain (AID 155).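 Note: 0% = growth of vehicle-only cultures of the same strain.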 As to conditions: S. cerevisiae rad50 strain growth inhibition, active compounds read high. The method, boiled down:
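Genetically altered yeast (DNA repair pathway); compound treatment; growth inhibition vs vehicle ctrl.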

Assay [2] in a line: NCI Yeast Anticancer Drug Screen. Data for the mec2-1 strain (AID 157). As to conditions: S. cerevisiae mec2-1 strain, active compounds read high. The method, boiled down: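 Vehicle-treated cultures served as reference for growth inhibition of compound-exposed mec2-1 yeast.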
Assay [3] can be described thus: NCI Yeast Anticancer Drug Screen. Data for the sgs1 mgt1 strain (AID 161).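 Note: 0% = growth of cultures given vehicle only.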 The following applies: S. cerevisiae sgs1 mgt1 strain, active compounds read high. In outline: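 Read-out: growth inhibition vs vehicle controls. Cells: mutant yeast strain deficient in DNA damage repair.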
Assay [4] in a line: NCI Yeast Anticancer Drug Screen. Data for the cln2 rad14 strain (AID 165).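 Note: 0% = growth equal to vehicle treated cultures.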 As to conditions: S. cerevisiae cln2 rad14 strain, active compounds read high. The method, boiled down:
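Each compound was tested on cln2 rad14 yeast. Inhibition of growth was calculated against vehicle-exposed controls.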

A short description of assay [5]: NCI Yeast Anticancer Drug Screen. Data for the bub3 strain (AID 167). As to conditions: S. cerevisiae bub3 mutant strain, active compounds read high. The method, boiled down: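 Yeast carrying a defined mutation is treated with each compound, and growth is compared with that of vehicle-exposed cells to give inhibition.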
Assay [6] in a line: NCI Yeast Anticancer Drug Screen. Data for the mlh1 rad18 strain (AID 175). The following applies: S. cerevisiae mlh1 rad18 strain growth inhibition, active compounds read high. The method, boiled down:
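Vehicle-treated cultures served as the reference for growth inhibition in a yeast strain carrying DNA damage repair alterations exposed to each compound.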

Where [7] appears, read: at 5.0 µM (retest, dose inferred, filed as 0.5).
Setting [8] is: at 50.0 µM (retest, dose inferred, filed as 5.0).

Turning to `Cc1cccc(Cl)c1NC(=O)/C=C/c1ccccc1`, the growth inhibition is 41% in assay [1] (setting [7]); 44% in assay [1] (setting [8]); -22.1% in assay [1] (at 50.0 µM); 44% in assay [2] (setting [7]); 44% in assay [2] (setting [8]); -6.05% in assay [2] (at 50.0 µM). Also, the growth inhibition in assay [3] (setting [7]) is -1%; in assay [3] (setting [8]), 23%; in assay [3] (at 50.0 µM), 1.1%; in assay [4] (setting [7]), 29%; in assay [4] (setting [8]), 6%; in assay [4] (at 50.0 µM), -1.6%. Besides, the growth inhibition in assay [5] (setting [7]) was 27%; in assay [5] (setting [8]) it was 39%; in assay [5] (at 50.0 µM), 8.6%; in assay [6] (setting [7]), 35%; in assay [6] (setting [8]), 48%; in assay [6] (at 50.0 µM) it was -6.65%.
Turning to `CS(=O)(=O)N1C(=O)C2C3CCC(O3)C2C1=O` (configuration not stated), the growth inhibition in assay [1] (setting [7]) is -142%; in assay [1] (setting [8]) it was 91% (active); in assay [1] (at 50.0 µM), 73.5% (active); in assay [2] (setting [7]) it was -46%; in assay [2] (setting [8]), 71% (active); in assay [2] (at 50.0 µM), 57.7%. Further, the growth inhibition in assay [3] (setting [7]) was -61%; in assay [3] (setting [8]), 52%; in assay [3] (at 50.0 µM) it was 26.4%; in assay [4] (setting [7]), -56%; in assay [4] (setting [8]), 73% (active); in assay [4] (at 50.0 µM), 19.5%. In addition, the growth inhibition in assay [5] (setting [7]) was -74%; in assay [5] (setting [8]) it was 64%; in assay [5] (at 50.0 µM), 40.8%; in assay [6] (setting [7]), -145%; in assay [6] (setting [8]) it was 75% (active); in assay [6] (at 50.0 µM), 42.6%.
Consider `CC([C@H]1CCC2C3CCC4CC5(CC[C@]4(C)C3CC[C@@]21C)c1ccccc1C(=O)N5C)N(C)C` (some centres not stated), for which the growth inhibition in assay [1] (setting [7]) is -11%; in assay [1] (setting [8]), 81% (active); in assay [1] (at 50.0 µM) it was 83.3% (active); in assay [2] (setting [7]) it was -11%; in assay [2] (setting [8]), 55%; in assay [2] (at 50.0 µM), 89.4% (active). For the same compound, the growth inhibition in assay [3] (setting [7]) was 11%; in assay [3] (setting [8]), 87% (active); in assay [3] (at 50.0 µM) it was 89.6% (active); in assay [4] (setting [7]), 14%; in assay [4] (setting [8]), 85% (active); in assay [4] (at 50.0 µM) it was 73.3% (active). In addition, the growth inhibition in assay [5] (setting [7]) is 6%; in assay [5] (setting [8]), 83% (active); in assay [5] (at 50.0 µM), 86.5% (active); in assay [6] (setting [7]), 18%; in assay [6] (setting [8]) it was 84% (active); in assay [6] (at 50.0 µM) it was 78.2% (active).
Consider `COc1ccccc1C(=O)[O][Sn]([c]1ccccc1)([c]1ccccc1)[c]1ccccc1`, for which the growth inhibition in assay [1] (setting [7]) was 100% (active); in assay [1] (setting [8]) it was 99% (active); in assay [1] (at 50.0 µM) it was 99.2% (active); in assay [2] (setting [7]), 100% (active); in assay [2] (setting [8]), 100% (active); in assay [2] (at 50.0 µM), 99.3% (active). Besides, the growth inhibition in assay [3] (setting [7]) is 99% (active); in assay [3] (setting [8]), 99% (active); in assay [3] (at 50.0 µM) it was 99.3% (active); in assay [4] (setting [7]), 99% (active); in assay [4] (setting [8]), 99% (active); in assay [4] (at 50.0 µM), 89.3% (active). Moreover, the growth inhibition in assay [5] (setting [7]) is 100% (active); in assay [5] (setting [8]), 99% (active); in assay [5] (at 50.0 µM), 99% (active); in assay [6] (setting [7]), 99% (active); in assay [6] (setting [8]), 99% (active); in assay [6] (at 50.0 µM), 98.7% (active).
`N#CCCN(CCC#N)Cc1c(O)c(O)c(CN(CCC#N)CCC#N)c2ccccc12`: the growth inhibition was -2% in assay [1] (setting [7]); 12% in assay [1] (setting [8]); 61.1% in assay [1] (at 50.0 µM); -1% in assay [2] (setting [7]); 41% in assay [2] (setting [8]); 48% in assay [2] (at 50.0 µM). Further, the growth inhibition in assay [3] (setting [7]) was -10%; in assay [3] (setting [8]) it was 46%; in assay [3] (at 50.0 µM), 59.2%; in assay [4] (setting [7]), 0%; in assay [4] (setting [8]), -7%; in assay [4] (at 50.0 µM) it was 46.2%. Besides, the growth inhibition in assay [5] (setting [7]) was -3%; in assay [5] (setting [8]), 26%; in assay [5] (at 50.0 µM), 54%; in assay [6] (setting [7]), -4%; in assay [6] (setting [8]), 25%; in assay [6] (at 50.0 µM) it was 59%.
As for `C[P+](c1ccccc1)(c1ccc(Cl)cc1)c1ccc(Cl)cc1`, the growth inhibition in assay [1] (setting [7]) was -26%; in assay [1] (setting [8]), 72% (active); in assay [1] (at 50.0 µM) it was 50.6%; in assay [2] (setting [7]), -3%; in assay [2] (setting [8]), 28%; in assay [2] (at 50.0 µM), 28.7%. Further, the growth inhibition in assay [3] (setting [7]) was 0%; in assay [3] (setting [8]), 81% (active); in assay [3] (at 50.0 µM) it was 71.9% (active); in assay [4] (setting [7]), -3%; in assay [4] (setting [8]), 1%; in assay [4] (at 50.0 µM) it was -39.3%. The growth inhibition in assay [5] (setting [7]) was -1%; in assay [5] (setting [8]), 75% (active); in assay [5] (at 50.0 µM), 69.5%; in assay [6] (setting [7]) it was 12%; in assay [6] (setting [8]), 59%; in assay [6] (at 50.0 µM), 46.9%.
As for `O=C1CCC(O)N1CN1C(=O)CCC1O` (configuration not stated), the growth inhibition in assay [1] (setting [7]) is -4%; in assay [1] (setting [8]), 1%; in assay [1] (at 50.0 µM), 36.1%; in assay [2] (setting [7]) it was -4%; in assay [2] (setting [8]) it was -17%; in assay [2] (at 50.0 µM), 18.4%. Moreover, the growth inhibition in assay [3] (setting [7]) is 9%; in assay [3] (setting [8]) it was -3%; in assay [3] (at 50.0 µM), 22.9%; in assay [4] (setting [7]), -17%; in assay [4] (setting [8]), 10%; in assay [4] (at 50.0 µM), 20.8%. Moreover, the growth inhibition in assay [5] (setting [7]) is 18%; in assay [5] (setting [8]), -4%; in assay [5] (at 50.0 µM), 22.1%; in assay [6] (setting [7]), -6%; in assay [6] (setting [8]), -10%; in assay [6] (at 50.0 µM) it was 46.5%.
With `CC(=O)N1c2ccccc2Sc2ccc(C(=O)CCl)cc21`, the growth inhibition in assay [1] (setting [7]) is 14%; in assay [1] (setting [8]) it was 79% (active); in assay [1] (at 50.0 µM), 95.7% (active); in assay [2] (setting [7]), 19%; in assay [2] (setting [8]), 95% (active); in assay [2] (at 50.0 µM), 95.7% (active). For the same compound, the growth inhibition in assay [3] (setting [7]) is 15%; in assay [3] (setting [8]), 91% (active); in assay [3] (at 50.0 µM), 93.9% (active); in assay [4] (setting [7]) it was 9%; in assay [4] (setting [8]), 50%; in assay [4] (at 50.0 µM) it was 81.2% (active). The growth inhibition was 8% in assay [5] (setting [7]); 91% (active) in assay [5] (setting [8]); 95.8% (active) in assay [5] (at 50.0 µM); 30% in assay [6] (setting [7]); 94% (active) in assay [6] (setting [8]); 94.7% (active) in assay [6] (at 50.0 µM).
For the compound `CCCCCCCN=C(N)c1ccc(C(=O)OC2CCCCC2)cc1`, the growth inhibition in assay [1] (setting [7]) was -1%; in assay [1] (setting [8]), 84% (active); in assay [1] (at 50.0 µM), 96.8% (active); in assay [2] (setting [7]), 17%; in assay [2] (setting [8]), 89% (active); in assay [2] (at 50.0 µM), 98% (active). In addition, the growth inhibition in assay [3] (setting [7]) was 34%; in assay [3] (setting [8]), 98% (active); in assay [3] (at 50.0 µM) it was 99% (active); in assay [4] (setting [7]), 1%; in assay [4] (setting [8]), 70% (active); in assay [4] (at 50.0 µM) it was 96.4% (active). In addition, the growth inhibition in assay [5] (setting [7]) is 1%; in assay [5] (setting [8]) it was 73% (active); in assay [5] (at 50.0 µM), 97.5% (active); in assay [6] (setting [7]), 21%; in assay [6] (setting [8]), 90% (active); in assay [6] (at 50.0 µM), 99% (active).
